Screening results from PubChem BioAssay.
Hits are enriched below; roughly 2.3% of the tested compounds scored in any of these assays.
Jurkat NFkB inh: inhibitors of the PMA/ionomycin-induced NF-kB reporter in Jurkat cells. PMA/ionomycin-induced NF-kB luciferase reporter, luminescence. inhibition, % at 4 µM. 330,000 tested, 0.53% active. AID 435003; in the data active = inhibition above about 50%
H9c2 TAG inh: triacylglycerol accumulation inhibition. inhibition, % at 12.5 µM. H9c2 cells, Nile Red lipid (TAG) fluorescence; cells loaded with 200 µM oleic acid. 230,000 tested, 0.66% active;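 active = pattern-corrected inhibition of lipid staining of at least 50% with the nuclear-stain viability signal not falling by more than 50%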;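 also: 0% = DMSO wells and 100% = triacsin C control wells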
Shn3 inh set2: inhibitors of Schnurri-3 3'UTR reporter in osteoblasts. Clone20 osteoblast Shn3 3'UTR firefly luciferase, 24 h. inhibition, % at 12.5 µM. 360,000 tested, 0.52% active;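 active = mean inhibition of at least 75% with every replicate also reaching 75%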;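 also: 0% = median of neutral control wells and 100% = pilot-screen positive control compound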
697 NFkB inh: inhibitors of the PMA/ionomycin-induced NF-kB reporter in 697 B cells; 697 B-cell NF-kB luciferase reporter, 16 h; 330,000 tested, 0.33% active; inhibition, % at 4 µM; in the data active = inhibition above about 35%
Gli-Sufu antag: antagonists of Gli-Sufu signaling. Sufu-KO-LIGHT fibroblasts, Gli luciferase reporter luminescence. inhibition, % at 5 µM. 340,000 tested, 0.74% active. AID 588413;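 active = inhibition above about 55%, limit read from the data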;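 also: 0% = DMSO-treated cells and 100% = wells with medium but no cells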
aSyn 5UTR inh: MLPCN primary screen, SNCA 5' untranslated region; alpha-synuclein 5'UTR reporter, inhibitor activity; inhibition, % (tested at 7.5 µM); 300,000 tested, 0.82% active; AID 1813; in the data active = inhibition above about 60%;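 also: H4 neuroglioblastoma cells stably carrying SNCA 5'UTR luciferase fusion; 0% = DMSO wells and 100% = positive control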
Jurkat NFkB conf: lowers PMA/ionomycin-induced NF-kB signal in Jurkat cells; inhibition, % at 4 µM; Jurkat NF-kB luciferase, 16 h; AID 435020; 2,700 tested, 27% active; shares compounds with Jurkat NFkB inh;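 active = inhibition reaching about 45% at 4 µM in either replicate, limit read from the data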;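 also: plate controls were PMA/ionomycin stimulated DMSO wells for no effect and unstimulated DMSO wells for full effect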
697 NFkB conf: lowers PMA/ionomycin-induced NF-kB signal in 697 B cells | shares compounds with 697 NFkB inh | 697 B-cell NF-kB luciferase, 16 h | inhibition, % at 4 µM | 2,000 tested, 35% active; in the data active = inhibition mostly above about 28%, no sharp cut-off; inactive = mostly below about 22%
Gli-Sufu confirm: Gli-SUFU antagonism confirmation, single concentration. shares compounds with Gli-Sufu antag. Sufu-KO-LIGHT cells, Gli luciferase reporter, luminescence. inhibition, % at 5 µM. 2,500 tested, 40% active;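 active = mean inhibition at 5 µM reaching about 45%, limit read from the data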;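 also: plate controls were DMSO-treated cells for no effect and wells lacking cells for full effect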
SufuKO cytotox: counter-screen for Gli-SUFU antagonists: cytotoxicity; shares compounds with Gli-Sufu antag; Sufu-KO-LIGHT cells cytotoxicity, ATP luminescence; cytotoxicity, % at 5 µM; 2,500 tested, 32% active;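 active = mean cytotoxicity at 5 µM above about 25%, limit read from the data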;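 also: cells exposed to compound overnight for roughly 16 to 18 hours; plate controls were DMSO wells with cells for no effect and medium without cells for full effect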
Wnt3a counter: inhibits Wnt3a reporter, counter-screen for Gli-SUFU antagonists. shares compounds with Gli-Sufu antag. Wnt-LIGHT cells, Wnt3a-driven luciferase reporter, luminescence. inhibition, % at 6.25 µM. 2,500 tested, 20% active. AID 651995;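 active = mean inhibition above about 25%, limit read from the data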
An asterisk follows results filed as active.

c1cnc2ccc(-c3ccc4ncccc4c3)cc2c1 was read as Jurkat NFkB inh -171, Shn3 inh set2 -15, 697 NFkB inh -346, Gli-Sufu antag -118, aSyn 5UTR inh -84, Jurkat NFkB conf -86 and 697 NFkB conf -338.
COc1cc(-c2c(-c3cc(OC)c(OC)c(OC)c3)noc2C)ccc1F was read as Jurkat NFkB inh 71*, 697 NFkB inh -280, Gli-Sufu antag 51, aSyn 5UTR inh 46, Jurkat NFkB conf 47*, 697 NFkB conf -162, Gli-Sufu confirm 67*, SufuKO cytotox 65* and Wnt3a counter 0.
Screening CCOC(=O)c1c(NC(=O)c2ccccc2)sc2c1CCc1ccccc1-2 returned Jurkat NFkB inh 4, Shn3 inh set2 -13, 697 NFkB inh 3, Gli-Sufu antag 4 and aSyn 5UTR inh -30.
`Cc1nc2ccccn2c1-c1csc(NCc2ccco2)n1` gave Jurkat NFkB inh 11, H9c2 TAG inh -19, Shn3 inh set2 69, 697 NFkB inh -29, Gli-Sufu antag 24 and aSyn 5UTR inh -20.
Screening CC(=O)NC(c1ccc2ccccc2c1)c1ccc2cccnc2c1O (stereo not drawn) returned Jurkat NFkB inh 57*, Shn3 inh set2 85*, 697 NFkB inh -12, Gli-Sufu antag 92*, aSyn 5UTR inh 57, Jurkat NFkB conf 82*, Gli-Sufu confirm 83*, SufuKO cytotox 40* and Wnt3a counter 78*.
`CC(C)(O)c1[nH]c2ccc(C#N)cc2c1C(C)(C)O` gave Jurkat NFkB inh 63*, 697 NFkB inh 59*, Gli-Sufu antag 1, aSyn 5UTR inh -29, Jurkat NFkB conf 88* and 697 NFkB conf 60*.
For C/C(=N\Nc1ccc(C(=O)O)cc1)c1ccc(Br)cc1 the results were Jurkat NFkB inh -56, H9c2 TAG inh -8, Shn3 inh set2 21, 697 NFkB inh -345, Gli-Sufu antag -15, aSyn 5UTR inh -4 and 697 NFkB conf -301.
For Cc1c(C)n(CCc2ccccc2)c2ncnc(NCCCO)c12 the results were Jurkat NFkB inh -65, Shn3 inh set2 -89, 697 NFkB inh -101, Gli-Sufu antag -90 and aSyn 5UTR inh -141.
Screening Cc1cc(C(=O)Nc2sc3c(c2C#N)CCC(C)C3)cs1 (stereo not drawn) returned Jurkat NFkB inh -165, Shn3 inh set2 -63, 697 NFkB inh -114, Gli-Sufu antag -29, aSyn 5UTR inh -103 and Jurkat NFkB conf -108.
Screening O=C(Nc1ccc(S(=O)(=O)N2CCN(Cc3ccccc3)CC2)cc1)c1cnccn1 returned Jurkat NFkB inh 57*, Shn3 inh set2 82*, 697 NFkB inh -6, Gli-Sufu antag 58*, aSyn 5UTR inh 3, Jurkat NFkB conf 54*, Gli-Sufu confirm 60*, SufuKO cytotox 33* and Wnt3a counter 29*.
Nc1[nH]n(-c2ccccc2)c(=O)c1N=Nc1ccc2c(c1)OCCO2 was read as Jurkat NFkB inh -194, H9c2 TAG inh 17, Shn3 inh set2 -33, 697 NFkB inh -312, Gli-Sufu antag -128, aSyn 5UTR inh -25, Jurkat NFkB conf -100 and 697 NFkB conf -196.
`C(=C\c1nc2ccccc2[nH]1)/c1ccccc1` gave Jurkat NFkB inh -104, H9c2 TAG inh 26, Shn3 inh set2 -1, 697 NFkB inh -442, Gli-Sufu antag -141, aSyn 5UTR inh 47 and 697 NFkB conf -296.
`O=C(CCN1C(=O)c2ccccc2C1=O)Nc1ccc(-c2nc3ccccc3s2)cc1` gave Jurkat NFkB inh -165, Shn3 inh set2 -22, 697 NFkB inh -294, Gli-Sufu antag -81, aSyn 5UTR inh 26, Jurkat NFkB conf -95 and 697 NFkB conf -126.
Nc1c(-c2ccc(Cl)cc2)cnc2c(-c3ccc(F)cc3)cnn12 was read as Jurkat NFkB inh -173, Shn3 inh set2 -72, 697 NFkB inh -263, Gli-Sufu antag -98, aSyn 5UTR inh -95, Jurkat NFkB conf -135 and 697 NFkB conf -224.
`COc1ccc(C(=O)CN2C(=O)c3ccccc3S2(=O)=O)cc1` gave Jurkat NFkB inh 73*, H9c2 TAG inh -5, Shn3 inh set2 71, 697 NFkB inh 56*, Gli-Sufu antag 88*, aSyn 5UTR inh 101*, Jurkat NFkB conf 58*, 697 NFkB conf 60*, Gli-Sufu confirm 93*, SufuKO cytotox 38* and Wnt3a counter 102*.
For COc1cc(-c2ccc(NC(=O)NC3CC3)c(OC)c2)ccc1NC(=O)NC1CC1 the results were Jurkat NFkB inh -32, 697 NFkB inh -299, aSyn 5UTR inh -99 and 697 NFkB conf -5.
For Cc1cc(C(=O)CN2C(=O)c3ccccc3S2(=O)=O)c(C)n1CC1CCCO1 (stereo not drawn) the results were Jurkat NFkB inh 79*, H9c2 TAG inh 12, Shn3 inh set2 68, 697 NFkB inh 44*, Gli-Sufu antag 83*, aSyn 5UTR inh 111*, Jurkat NFkB conf 22, 697 NFkB conf 8, Gli-Sufu confirm 82*, SufuKO cytotox 54* and Wnt3a counter 99*.
Cc1nn(C)cc1CN1CCCC(C(=O)c2ccc(-c3ccccc3)cc2)C1 (stereo not drawn) was read as Jurkat NFkB inh 12, H9c2 TAG inh -20, Shn3 inh set2 39, 697 NFkB inh 0, Gli-Sufu antag 54, aSyn 5UTR inh 19, Gli-Sufu confirm 25, SufuKO cytotox 22 and Wnt3a counter -59.
`O=C(/C=C/Sc1ccccc1)c1ccccc1` gave Jurkat NFkB inh 14, Shn3 inh set2 68, 697 NFkB inh -295, Gli-Sufu antag -24, aSyn 5UTR inh -18 and 697 NFkB conf -268.
CCOc1ccc(-c2nc(-c3ccccc3C)no2)cc1 was read as Jurkat NFkB inh -167, 697 NFkB inh -267, aSyn 5UTR inh -9, Jurkat NFkB conf -124 and 697 NFkB conf -302.
`CCc1cccc(CC)c1NC(=S)/C(=C(\[O-])c1ccc(Cl)s1)[n+]1ccccc1` gave Jurkat NFkB inh -1, H9c2 TAG inh -5, Shn3 inh set2 24, 697 NFkB inh 7, Gli-Sufu antag 53, aSyn 5UTR inh -27, Gli-Sufu confirm 25, SufuKO cytotox 18 and Wnt3a counter -4.
Screening CCn1ncc(C2=NOC(C(=O)NCc3ccc(Cl)cc3)C2)c1C (stereo not drawn) returned Jurkat NFkB inh 74*, Shn3 inh set2 19, 697 NFkB inh -60, Gli-Sufu antag 50, aSyn 5UTR inh 1, Jurkat NFkB conf 50*, Gli-Sufu confirm 50*, SufuKO cytotox 45* and Wnt3a counter 1.
